# Data reported in PubChem BioAssay (NCATS).
# Results filed as inconclusive are left out. Entries that show only a call come without a potency. Unmarked numbers belong to inactive results. Active and inactive are the calls of the source. Calls come from the whole dose curve; as a rule, active = well fitted curve in the direction sought with a large enough effect; inconclusive = small, poorly fitted or top-dose-only effect, or another doubt; inactive = no such curve, though single readings can be large; an effect the other way counts as inactive or inconclusive.
# Key:
# [1] = system: NIH3T3; experiment: qHTS assay to identify novel small-molecules to repurpose for Merkel cell carcinoma treatment (AID 1296009); details: MCC and control cell lines, CellTiter-Glo viability, 72 h; at 44.8 µM (top of the series) unless noted; note: nearly all actives have a fitted effect of over 60% in size
# Procedure, shortened: (§1)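 Luminescence from CellTiter-Glo, read 10 min after addition at room temperature, reported viability following a 72 hr, 37 degree celsius treatment with NPC or MIPE compounds in titration; values normalized to plate controls.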
# [2] = system: UISO; experiment: as above; details: MCC and control cell lines, CellTiter-Glo viability, 72 h; series mostly up to 46 µM
# Procedure, shortened: as §1
# [3] = system: WaGa; experiment: as above; details: MCC and control cell lines, CellTiter-Glo viability, 72 h; series mostly up to 46 µM
# Procedure, shortened: as §1
# [4] = system: C33A; experiment: Primary qHTS to identify gynecologic anti-cancer compounds using libraries of approved drugs and bioactive compounds (AID 1345084); details: Gynecologic cancer cell panel viability, ATPlite luminescence, 48 h; series mostly up to 57.5 µM; note: nearly all actives have a fitted effect of over 55% in size
# Procedure, shortened: (§2)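 Cytotoxicity screen measuring ATP content by luciferase luminescence. Each compound is applied at five concentrations for 48 h at 37 C with 5% CO2.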
# [5] = system: CASKI; experiment: as above; details: Gynecologic cancer cell panel viability, ATPlite luminescence, 48 h; series mostly up to 57.5 µM
# Procedure, shortened: as §2
# [6] = system: Es-2; experiment: as above; details: Gynecologic cancer cell panel viability, ATPlite luminescence, 48 h; series mostly up to 57.5 µM
# Procedure, shortened: as §2
# [7] = system: Hek293T; experiment: as above; details: Gynecologic cancer cell panel viability, ATPlite luminescence, 48 h, control line for the selectivity index; series mostly up to 57.5 µM
# Procedure, shortened: as §2
# [8] = system: JEG-3; experiment: as above; details: Gynecologic cancer cell panel viability, ATPlite luminescence, 48 h; series mostly up to 57.5 µM
# Procedure, shortened: as §2
# [9] = system: OV90; experiment: as above; details: Gynecologic cancer cell panel viability, ATPlite luminescence, 48 h; series mostly up to 57.5 µM
# Procedure, shortened: as §2
# [10] = system: PA-1; experiment: as above; details: Gynecologic cancer cell panel viability, ATPlite luminescence, 48 h; series mostly up to 57.5 µM
# Procedure, shortened: as §2
# [11] = system: SKOV3; experiment: as above; details: Gynecologic cancer cell panel viability, ATPlite luminescence, 48 h; series mostly up to 57.5 µM
# Procedure, shortened: as §2
# [12] = system: Tov-21-G; experiment: as above; details: Gynecologic cancer cell panel viability, ATPlite luminescence, 48 h; series mostly up to 57.5 µM
# Procedure, shortened: as §2
# [13] = system: Tov112D; experiment: as above; details: Gynecologic cancer cell panel viability, ATPlite luminescence, 48 h; series mostly up to 57.5 µM
# Procedure, shortened: as §2
# [14] = system: CAOV3; experiment: as above; details: Gynecologic cancer cell panel viability, ATPlite luminescence, 48 h; series mostly up to 57.5 µM
# Procedure, shortened: as §2
# [15] = system: HeLa; experiment: as above; details: Gynecologic cancer cell panel viability, ATPlite luminescence, 48 h; series mostly up to 57.5 µM
# Procedure, shortened: as §2
# [16] = Drug repurposing screens with cells derived from glioblastoma tumor samples (AID 1345199); details: GBM patient neurospheres viability, ATP luminescence, 48 h; note: nearly all actives have a fitted effect of over 40% in size; note: potency is the fitted concentration of half-maximal effect
# Procedure, shortened: (§3)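 Primary testing used CD133+ neurospheres from four GBM patients, seven concentrations, 48 h exposure and ATP-based viability; confirmation added three slower-growing patient lines.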
# [17] = system: astro; experiment: as above; details: viability, ATP luminescence, 48 h; series mostly up to 45.9 µM
# Procedure, shortened: as §3
# [18] = at 45.9 µM (top of the series), tumour line B
SMILES,outcome [1],Potency [2],Potency [3],Potency [4],Potency [5],Potency [6],Potency [7],Potency [8],Potency [9],Potency [10],Potency [11],Potency [12],Potency [13],Potency [14],Potency [15],"activity, negative = cell killing [16, 18] [%]",Potency ([16]; tumour line A),Potency [17],"activity, negative = cell killing ([16]; at 45.9 µM (top of the series), tumour line D) [%]","activity, negative = cell killing ([16]; at 46.1 µM (top of the series), tumour line C) [%]"
O=c1[nH]c2ccccc2c(=O)n1CCCl,inactive,inactive,inactive,inactive,inactive,inactive,inactive,inactive,inactive,inactive,inactive,inactive,inactive,,,,,,,
COc1ccccc1N1CCN(CCN2C(=O)CC3(CCCC3)CC2=O)CC1,inactive,,,inactive,inactive,inactive,inactive,inactive,inactive,inactive,inactive,inactive,inactive,inactive,inactive,,,,,
Clc1ccc2c(c1)Nc1ccccc1S2,inactive,,inactive,inactive,inactive,inactive,inactive,inactive,inactive,inactive,inactive,inactive,inactive,inactive,inactive,,,,,
NC(=O)COCCN1CCN(C(c2ccccc2)c2ccc(Cl)cc2)CC1 (stereo not drawn),inactive,inactive,inactive,inactive,inactive,inactive,inactive,inactive,inactive,inactive,inactive,inactive,inactive,,inactive,-14,5.01 µM (active),inactive,,
CC(C)(C)c1ccc(C(=O)CCCCl)cc1,inactive,inactive,inactive,inactive,inactive,inactive,inactive,inactive,inactive,inactive,inactive,inactive,inactive,inactive,,,,,,
CCOC(=O)c1ccc(NC(=O)CN2CCCCC2)cc1,inactive,inactive,inactive,inactive,inactive,inactive,inactive,inactive,inactive,inactive,,inactive,inactive,inactive,inactive,,,inactive,,
COc1ccc(/C(C)=C/C(=O)O)c(OC)c1,inactive,inactive,inactive,inactive,inactive,inactive,inactive,inactive,inactive,inactive,inactive,inactive,inactive,,inactive,,,,,
Cn1cc(S(C)=O)c(=O)c2ccc(F)cc21 (stereo not drawn),inactive,inactive,inactive,inactive,inactive,inactive,inactive,inactive,,inactive,inactive,inactive,inactive,inactive,inactive,-9.03,,inactive,-4.06,-1.4
